PAX8 inh HTS: PAX8 transcriptional activity inhibition; RMG-I TPO-luciferase reporter, SteadyGlo, 24 h; inhibition, % at 12.6 µM; hit rate 1.2% among 360,000; AID 652154;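 active = mean replicate inhibition at least 60% with every replicate also reaching 60%; inconclusive = only one of the two criteria is met; inactive = mean below 60% and not all replicates reaching 60%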;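 also: luciferase light reporting Pax8 driven TPO promoter activity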
HIV Env fusion: inhibitors of HIV Env-mediated cell fusion; inhibition, % at 12.3 µM; HeLa-JRFL Env/CEM21 cell fusion, luciferase; hit rate 1.1% among 360,000;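 active = mean replicate inhibition score of at least 50 and every replicate individually at or above 50; inconclusive = only one of the two criteria met; inactive = mean below 50 and not all replicates reaching 50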
F508del corr: correctors of CFTR F508del function in bronchial epithelial cells; CFBE cells, YFP halide quenching; stimulated with forskolin plus potentiator P3; % fluorescence drop versus neutral controls; activity (quench increase), % at 7.58 µM; hit rate 0.36% among 350,000;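 active = mean added fluorescence quench of at least 8% versus neutral control, with both replicates also reaching 8%; inconclusive = only one of the mean or replicate conditions met; inactive = mean below 8% and not both replicates reaching 8%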;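 also: cells transiently co-express mutant CFTR-F508del with the halide-sensitive YFP; corrector assay measuring rescue of mutant channel to the surface after 24 h compound exposure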
EWS-Fli inh: blocks EWS/Fli oncoprotein-driven transcription | A673 NR0B1-luciferase reporter, viability-normalised | inhibition, % at 12.6 µM | hit rate 0.67% among 350,000;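 active = mean inhibition of at least 50% after viability correction, with every replicate also passing that limit; inconclusive = mean reaches 50% but only one of two replicates passes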;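 also: firefly luciferase signal divided by Alamar Blue viability fluorescence both relative to DMSO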
GAA850 FXN act: frataxin GAA850 promoter activation. HEK293 lucGAA850 FXN promoter luciferase reporter, 24 h; percent of 10 µM SAHA response. activation, % at 6 µM. hit rate 0.56% among 360,000. AID 540364;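 active = activation above the average of all compounds screened plus 3 SD, cutoff fixed separately per campaign, cut at about 7.5% in these data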
Large screens that a line does not name were inactive; ! = not confirmed by another sample; [ ] = remark or other dose. The list is not random: actives were taken first. Their share in the collection is about 2.5%.

CCOc1ccc(S(=O)(=O)N2CCCCC2)cc1NC(=O)c1ccccc1	F508del corr 12.0 (no result: HIV Env fusion)
O=C(CCS(=O)(=O)c1ccc(Cl)cc1)Nc1nc(-c2ccncc2)cs1	PAX8 inh HTS 96.2 (no result: EWS-Fli inh)
C[C@]1(C(=O)NC2CC2)c2ccccc2C(=O)N(Cc2cc(C(F)(F)F)cc(C(F)(F)F)c2)[C@H]1c1ccc(CO)cc1	none (no result: GAA850 FXN act)
C[C@@H]1CN([C@H](C)CO)C(=O)c2cc(NS(=O)(=O)c3ccc(Cl)cc3)ccc2O[C@@H](C)CCCCO[C@H]1CN(C)Cc1ccc2c(c1)OCO2	PAX8 inh HTS 89.9! (no result: GAA850 FXN act)
COc1ccc(NC(=O)c2c(Nc3ccccc3)sc(C(=O)c3ccc(F)cc3)c2N)cc1	PAX8 inh HTS 89, HIV Env fusion 91 (no result: F508del corr, EWS-Fli inh)
O=C(C[C@H]1CC[C@@H](NC(=O)c2cccc(F)c2)[C@@H](CO)O1)NCc1ccc(Oc2ccccc2)cc1	HIV Env fusion 70.8[16.7 µM] (no result: GAA850 FXN act)
O=C(Nc1ccc(Cl)cn1)C1CCCN1S(=O)(=O)c1ccc(Cl)cc1 (centres undefined)	none (no result: PAX8 inh HTS, HIV Env fusion, F508del corr, EWS-Fli inh)
CC(=O)N(C)C[C@H]1Oc2cc(C#Cc3ccncc3)ccc2S(=O)(=O)N([C@H](C)CO)C[C@@H]1C	none (no result: PAX8 inh HTS, GAA850 FXN act)
COc1ccc2c3c(n(C)c2c1)[C@@H](CO)NCC31CCN(C(=O)Nc2ccccc2F)CC1	none (no result: PAX8 inh HTS, HIV Env fusion, GAA850 FXN act)
C[C@@H]1CCCCO[C@H](CN(C)C(=O)Nc2ccc3c(c2)OCO3)[C@H](C)CN([C@H](C)CO)C(=O)c2cc(NC(=O)CCC(F)(F)F)ccc2O1	none (no result: PAX8 inh HTS, GAA850 FXN act)
CCC(=O)N1[C@H](CO)[C@H](c2ccc(-c3cccc(OC)c3)cc2)[C@H]1CNC(C)=O	none (no result: PAX8 inh HTS, HIV Env fusion, EWS-Fli inh, GAA850 FXN act)
N=c1nc2n(cc1F)C1OC(CO)C(O)C1O2 (centres undefined)	HIV Env fusion 69
C[C@H](CO)N1C[C@H](C)[C@H](CN(C)Cc2cncnc2)Oc2cc(-c3cccnc3)ccc2S1(=O)=O	none (no result: PAX8 inh HTS, GAA850 FXN act)
Cc1cc(C(=O)Nc2ccc3c(c2)C(=O)N(C)[C@@H]2CC[C@@H](CC(=O)N[C@H](C)c4ccccc4)O[C@H]2CO3)no1	none (no result: GAA850 FXN act)
CC(C)NC(=O)Nc1cccc2c1O[C@@H](CN(C)Cc1ccncc1)[C@@H](C)CN([C@@H](C)CO)C2=O	none (no result: HIV Env fusion, GAA850 FXN act)
N#C[C@H]1[C@@H](c2ccc(C#CC3CCCCC3)cc2)[C@H](CO)N1S(=O)(=O)c1ccccc1	none (no result: GAA850 FXN act)
COc1ccc(-c2oc3ccc(-c4cc(OC)c(OC)c(OC)c4)cc3c2C#Cc2ccccn2)cc1	F508del corr 8.8
Nc1nc(CCl)nc(Nc2cccc3ccccc23)n1	PAX8 inh HTS 123
CO[C@@H]1CC[C@H]2CCOc3ccc(C#N)cc3C(=O)N(C)C[C@H](c3ccccc3)CC(=O)N(C)C[C@H]1O2	none (no result: F508del corr, GAA850 FXN act)
C=CCC[C@@H](Cc1ccc(F)cc1)C(=O)OC[C@@H](Cc1c[nH]c2ccccc12)NC(=O)[C@H](CC=C)CC(=O)N(CCO)Cc1ccccc1	PAX8 inh HTS 101.4
Cc1ccccc1Cn1cc(NC(=O)c2noc3c2CC(C(C)(C)C)CC3)cn1 (centres undefined)	none (no result: PAX8 inh HTS, HIV Env fusion)
CCOC(=O)[C@]12CCCC=C1N(Cc1cccc3ccccc13)C(=O)[C@H](CC(=O)NCc1ccc(OC)c(OC)c1)C2	HIV Env fusion 56 (no result: GAA850 FXN act)
Cc1ccc(-c2nc(-c3ccccc3)no2)c(Cl)c1	EWS-Fli inh 84
O=C(O)c1ccc(S(=O)(=O)NN=Cc2c[nH]c3ccccc23)cc1	none
COC(=O)c1cnc(Oc2ccc(NC(=O)NC(=O)c3c(F)cccc3F)cc2)cc1C(F)(F)F	none (no result: F508del corr)
CCCC#Cc1cnc2c(c1)C(=O)N([C@@H](C)CO)C[C@H](C)[C@@H](CN(C)S(=O)(=O)c1cn(C)cn1)O2	none (no result: GAA850 FXN act)
Clc1ccc(-n2ncc3c(N4CCCCCC4)ncnc32)cc1	EWS-Fli inh 80
O=C1[C@H]2[C@@H](c3ccc(F)cc3)N3C(=O)N(c4ccc(Br)cc4)C(=O)[C@@]3(Cc3ccc(Cl)cc3)[C@H]2C(=O)N1C1CCCCC1	HIV Env fusion 72.0, GAA850 FXN act 9.5
C[C@H](CO)N1C[C@H](C)[C@H](CN(C)S(=O)(=O)c2ccccc2)Oc2ncc(C#CCN(C)C)cc2C1=O	none (no result: PAX8 inh HTS, GAA850 FXN act)
Cc1ccc(S(=O)(=O)Nc2ccc3c(c2)C(=O)N([C@H](C)CO)C[C@@H](C)[C@H](CN(C)C(=O)Nc2cccc4ccccc24)OCCCC[C@@H](C)O3)cc1	PAX8 inh HTS 78.6 (no result: GAA850 FXN act)
Cc1ccc(NC(=O)c2ccc([N+](=O)[O-])o2)cc1S(=O)(=O)N1CCOCC1	PAX8 inh HTS 84 (no result: F508del corr)
COc1ccc(C(=O)c2ccc(N(C)C)cc2)c(OC)c1	F508del corr 11.2 (no result: PAX8 inh HTS, HIV Env fusion)
C[C@H]1CN([C@@H](C)CO)S(=O)(=O)c2ccc(Br)cc2O[C@@H]1CN(C)C(=O)C1CCCCC1	none (no result: PAX8 inh HTS, GAA850 FXN act)
Cc1ccc(CC#N)c(-c2c(CC#N)ccc(C)c2C)c1C	none
O=C(Nc1cccc(Cl)c1)N[C@H]1CC[C@@H](CCNC(=O)C2CCOCC2)O[C@@H]1CO	none (no result: GAA850 FXN act)
CN(CC1CCCO1)S(=O)(=O)c1ccc(C(=O)Nc2nc3cc4c(cc3s2)OCO4)cc1 (centres undefined)	HIV Env fusion 56.7
Cc1cccc(NC(=O)c2onc3c2CCCC3)c1C	none (no result: PAX8 inh HTS, HIV Env fusion, F508del corr, EWS-Fli inh)
CCn1c(SCC(=O)N2CCN(c3ccccc3)CC2)nnc1-c1c[nH]c2ccccc12	HIV Env fusion 65.1
COc1cc(OC)cc(C(=O)Oc2c(CN3CCOCC3)cc(Cl)c3cccnc23)c1	none
CCC(=O)NC(=S)Nc1cccc(Cl)c1N1CCCCC1	HIV Env fusion 73 (no result: PAX8 inh HTS, F508del corr, EWS-Fli inh)
Cn1c(=O)c2c(nc(Br)n2Cc2ccccc2Cl)n(C)c1=O	none (no result: PAX8 inh HTS, HIV Env fusion, F508del corr, EWS-Fli inh)
CCC(C)[C@@H](CN(N=O)[C@@H](Cc1ccccc1)CN(C)N=O)N(CCc1ccccc1)N=O (some centres undefined)	none (no result: PAX8 inh HTS, HIV Env fusion, F508del corr, EWS-Fli inh)
COc1cc(CNC(C)c2ccccc2)cc(Cl)c1OCC(=O)Nc1ccccc1 (centres undefined)	HIV Env fusion 71
C[C@@H]1CN([C@@H](C)CO)S(=O)(=O)c2ccc(C#Cc3ccc(F)cc3)cc2O[C@H]1CN(C)C(=O)NC1CCCCC1	PAX8 inh HTS 99.0 (no result: GAA850 FXN act)
CO[C@@H]1CN(C)C(=O)c2ccc(NC(C)=O)cc2OC[C@@H](C)N(Cc2cc(F)ccc2F)C[C@H]1C	none (no result: PAX8 inh HTS, HIV Env fusion, GAA850 FXN act)
C[C@@H]1CN([C@@H](C)CO)C(=O)c2cccc(NS(=O)(=O)c3ccccc3)c2O[C@@H]1CN(C)CC1CC1	none (no result: HIV Env fusion, GAA850 FXN act)
O=C(N/N=C/c1cccs1)C(=O)Nc1cccc(Cl)c1	none (no result: F508del corr, EWS-Fli inh)
CC[C@@]12C(=O)N(c3cccc(F)c3)C(=O)N1[C@H](c1ccc(F)cc1)[C@@H]1C(=O)N(C3CCCCC3)C(=O)[C@@H]12	GAA850 FXN act 12.6 (no result: PAX8 inh HTS, HIV Env fusion, F508del corr, EWS-Fli inh)

Screening results (PubChem)
